Reference: PMC7862700, “An all-to-all approach to the identification of sequence-specific readers for epigenetic DNA modifications on cytosine”

Legend:
Assay in all cases: DAPPL (digital affinity profiling via proximity ligation, sequencing); 10 mM Tris-HCl pH 7.5, 50 mM NaCl, 1 mM DTT, 4% glycerol, room temperature, 30 min; GST-TFs on glutathione beads, 16-mer random dsDNA library, 0.1% formaldehyde crosslink after washing; high values mean tight binding
Conditions in all cases: protein: recombinant; tags: N-terminal GST; dsDNA, one strand shown
FLI1 = molecular target: T1, FLI1 (Homo sapiens, UniProt Q01543 1-452)
T1 sequence: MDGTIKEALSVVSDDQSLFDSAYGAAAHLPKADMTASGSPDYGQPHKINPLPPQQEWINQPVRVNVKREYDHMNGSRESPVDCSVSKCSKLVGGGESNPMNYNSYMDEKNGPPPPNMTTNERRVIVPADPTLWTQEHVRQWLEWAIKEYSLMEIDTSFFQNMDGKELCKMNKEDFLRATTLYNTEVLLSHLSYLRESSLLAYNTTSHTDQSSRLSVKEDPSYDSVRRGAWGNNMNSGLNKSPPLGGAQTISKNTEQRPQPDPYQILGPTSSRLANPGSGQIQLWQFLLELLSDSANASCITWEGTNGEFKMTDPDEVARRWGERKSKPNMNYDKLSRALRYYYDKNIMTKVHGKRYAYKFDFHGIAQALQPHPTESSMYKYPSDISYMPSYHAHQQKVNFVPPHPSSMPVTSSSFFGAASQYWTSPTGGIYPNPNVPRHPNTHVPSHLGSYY
Method in brief: (§1)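 Human transcription factors carrying a GST fusion were produced in yeast, bound to glutathione beads, tagged with DNA barcodes and pooled together with a tag-only sample. Each pool was held with 200 nmole of a random double-stranded 16-mer DNA library in Tris/NaCl/DTT/glycerol buffer for 30 min at room temperature, then washed, crosslinked in 0.1% formaldehyde, proximity-ligated with BsaI/T4 ligase (1 h, 37 °C), PCR-amplified and sequenced on an Illumina NextSeq500. Binding signal is the read frequency of each hexamer for a given factor divided by its frequency in the tag-only sample.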

ELK1 = molecular target: T2, ELK1 (Homo sapiens, UniProt P19419 1-428)
T2 sequence: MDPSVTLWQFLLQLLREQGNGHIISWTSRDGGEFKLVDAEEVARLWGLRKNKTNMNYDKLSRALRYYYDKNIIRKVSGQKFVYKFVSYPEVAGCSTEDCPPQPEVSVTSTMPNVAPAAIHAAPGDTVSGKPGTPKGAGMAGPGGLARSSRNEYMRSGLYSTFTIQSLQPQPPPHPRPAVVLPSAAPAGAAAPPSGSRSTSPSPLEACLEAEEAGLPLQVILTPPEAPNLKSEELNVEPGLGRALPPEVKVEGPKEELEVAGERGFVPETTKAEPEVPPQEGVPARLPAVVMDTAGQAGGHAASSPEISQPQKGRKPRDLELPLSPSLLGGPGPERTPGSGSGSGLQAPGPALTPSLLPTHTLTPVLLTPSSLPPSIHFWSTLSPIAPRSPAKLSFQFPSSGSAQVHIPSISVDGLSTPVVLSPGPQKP
Method in brief: as §1

GABPA = molecular target: T3, GABPA (Homo sapiens, UniProt Q06546 1-454)
T3 sequence: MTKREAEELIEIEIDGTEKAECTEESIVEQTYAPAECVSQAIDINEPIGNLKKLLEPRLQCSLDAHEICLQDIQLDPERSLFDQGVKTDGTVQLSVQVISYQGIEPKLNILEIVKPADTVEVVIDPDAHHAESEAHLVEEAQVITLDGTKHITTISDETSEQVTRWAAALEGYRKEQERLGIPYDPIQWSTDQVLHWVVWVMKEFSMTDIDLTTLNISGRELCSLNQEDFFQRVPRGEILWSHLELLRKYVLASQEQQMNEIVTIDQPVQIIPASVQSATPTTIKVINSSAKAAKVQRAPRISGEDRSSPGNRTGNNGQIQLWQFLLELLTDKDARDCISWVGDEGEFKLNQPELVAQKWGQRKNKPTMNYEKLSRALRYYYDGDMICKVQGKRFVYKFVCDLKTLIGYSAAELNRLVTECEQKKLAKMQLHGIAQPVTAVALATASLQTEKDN
Method in brief: as §1

ERG = molecular target: T4, ERG (Homo sapiens, UniProt P11308 1-479)
T4 sequence: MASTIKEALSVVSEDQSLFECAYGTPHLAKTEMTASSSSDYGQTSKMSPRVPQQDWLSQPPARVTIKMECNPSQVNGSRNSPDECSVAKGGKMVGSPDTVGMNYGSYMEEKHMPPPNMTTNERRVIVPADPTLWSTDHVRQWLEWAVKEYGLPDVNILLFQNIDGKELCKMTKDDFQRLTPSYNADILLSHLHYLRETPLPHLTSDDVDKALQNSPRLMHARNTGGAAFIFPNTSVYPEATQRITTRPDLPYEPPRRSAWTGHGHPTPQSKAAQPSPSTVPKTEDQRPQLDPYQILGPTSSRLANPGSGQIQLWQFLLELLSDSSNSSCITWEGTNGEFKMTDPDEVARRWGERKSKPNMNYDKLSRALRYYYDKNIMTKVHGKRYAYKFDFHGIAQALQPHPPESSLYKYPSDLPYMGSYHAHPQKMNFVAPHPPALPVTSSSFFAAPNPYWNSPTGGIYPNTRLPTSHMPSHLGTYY
Method in brief: as §1

ELF1 = ELF1 (Homo sapiens, UniProt P32519 1-619)
Method in brief: as §1

EHF = molecular target: T5, EHF (Homo sapiens, UniProt Q9NZC4 1-300)
T5 sequence: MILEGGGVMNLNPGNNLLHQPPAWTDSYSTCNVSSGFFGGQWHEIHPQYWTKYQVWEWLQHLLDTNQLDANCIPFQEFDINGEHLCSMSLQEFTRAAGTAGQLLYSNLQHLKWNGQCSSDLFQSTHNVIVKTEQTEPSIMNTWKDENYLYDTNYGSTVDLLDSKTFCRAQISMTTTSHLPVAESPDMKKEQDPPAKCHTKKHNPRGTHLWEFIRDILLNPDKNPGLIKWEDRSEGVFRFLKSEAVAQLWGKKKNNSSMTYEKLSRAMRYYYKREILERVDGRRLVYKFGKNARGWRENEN
Method in brief: as §1

SPI1 = SPI1 (Homo sapiens, UniProt P17947 1-270)
Method in brief: as §1

SPIB = SPIB (Homo sapiens, UniProt Q01892 1-262)
Method in brief: as §1

ELK3 = molecular target: T6, ELK3 (Homo sapiens, UniProt P41970 1-407)
T6 sequence: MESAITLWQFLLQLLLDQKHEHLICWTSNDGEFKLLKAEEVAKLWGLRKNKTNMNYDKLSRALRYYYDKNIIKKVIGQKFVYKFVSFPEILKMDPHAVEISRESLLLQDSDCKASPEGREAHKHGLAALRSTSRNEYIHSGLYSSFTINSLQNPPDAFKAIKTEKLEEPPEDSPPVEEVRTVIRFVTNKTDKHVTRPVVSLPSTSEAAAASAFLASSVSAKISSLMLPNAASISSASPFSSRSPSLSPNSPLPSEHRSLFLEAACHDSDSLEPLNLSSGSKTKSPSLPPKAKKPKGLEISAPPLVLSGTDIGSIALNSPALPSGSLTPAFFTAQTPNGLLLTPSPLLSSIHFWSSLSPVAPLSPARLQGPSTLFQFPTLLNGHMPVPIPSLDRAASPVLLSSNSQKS
Method in brief: as §1

Chain of ELF1 (P32519 whole entry): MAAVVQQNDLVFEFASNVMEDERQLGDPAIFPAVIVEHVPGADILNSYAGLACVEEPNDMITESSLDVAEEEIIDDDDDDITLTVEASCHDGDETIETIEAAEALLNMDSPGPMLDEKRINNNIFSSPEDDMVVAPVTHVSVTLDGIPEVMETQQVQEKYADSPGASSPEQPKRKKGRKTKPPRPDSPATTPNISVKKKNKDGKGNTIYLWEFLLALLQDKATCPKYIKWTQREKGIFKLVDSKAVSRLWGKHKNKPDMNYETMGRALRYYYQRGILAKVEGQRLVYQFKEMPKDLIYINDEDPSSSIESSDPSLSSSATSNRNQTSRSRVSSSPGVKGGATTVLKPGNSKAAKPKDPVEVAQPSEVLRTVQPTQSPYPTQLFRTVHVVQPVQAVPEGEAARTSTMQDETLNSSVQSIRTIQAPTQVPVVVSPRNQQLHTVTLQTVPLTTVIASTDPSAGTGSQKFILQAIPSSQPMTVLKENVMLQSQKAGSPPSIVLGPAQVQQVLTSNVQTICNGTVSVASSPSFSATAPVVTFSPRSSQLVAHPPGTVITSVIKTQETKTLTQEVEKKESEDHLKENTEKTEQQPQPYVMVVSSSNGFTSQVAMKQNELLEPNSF
Chain of SPIB (Q01892 whole entry): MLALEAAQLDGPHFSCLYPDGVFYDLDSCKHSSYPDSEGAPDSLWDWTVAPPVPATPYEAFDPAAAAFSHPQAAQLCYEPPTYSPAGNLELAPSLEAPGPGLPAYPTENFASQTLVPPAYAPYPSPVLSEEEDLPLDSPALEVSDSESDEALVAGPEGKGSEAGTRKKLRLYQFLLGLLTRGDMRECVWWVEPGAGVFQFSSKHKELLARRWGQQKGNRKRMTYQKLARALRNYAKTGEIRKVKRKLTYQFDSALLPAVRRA

Row | Sequence | binding signal (FLI1) | binding signal (ELK1) | binding signal (GABPA) | binding signal (ERG) | binding signal (ELF1) | binding signal (EHF) | binding signal (SPI1) | binding signal (SPIB) | binding signal (ELK3)
1 | CTTTCC | 2.05 fold enrichment (6-mer frequency, TF over GST control) | 1.9 fold enrichment (6-mer frequency, TF over GST control) | 1.83 fold enrichment (6-mer frequency, TF over GST control) | 2.04 fold enrichment (6-mer frequency, TF over GST control) | 1.89 fold enrichment (6-mer frequency, TF over GST control) | 2.05 fold enrichment (6-mer frequency, TF over GST control) | 1.84 fold enrichment (6-mer frequency, TF over GST control) | 2.18 fold enrichment (6-mer frequency, TF over GST control) | 2.1 fold enrichment (6-mer frequency, TF over GST control)
2 | ATTCCG | 1.84 fold enrichment (6-mer frequency, TF over GST control) | 1.84 fold enrichment (6-mer frequency, TF over GST control) | 1.65 fold enrichment (6-mer frequency, TF over GST control) | 1.82 fold enrichment (6-mer frequency, TF over GST control) | 1.61 fold enrichment (6-mer frequency, TF over GST control) | 1.86 fold enrichment (6-mer frequency, TF over GST control) | 1.69 fold enrichment (6-mer frequency, TF over GST control) | 1.78 fold enrichment (6-mer frequency, TF over GST control) | 1.78 fold enrichment (6-mer frequency, TF over GST control)
3 | GATATA | 1.12 fold enrichment (6-mer frequency, TF over GST control) | 1.06 fold enrichment (6-mer frequency, TF over GST control) | 1.15 fold enrichment (6-mer frequency, TF over GST control) | 1.13 fold enrichment (6-mer frequency, TF over GST control) | 1.09 fold enrichment (6-mer frequency, TF over GST control) | 1.18 fold enrichment (6-mer frequency, TF over GST control) | 1.09 fold enrichment (6-mer frequency, TF over GST control) | 1.06 fold enrichment (6-mer frequency, TF over GST control) | 1.17 fold enrichment (6-mer frequency, TF over GST control)
4 | TTCGTA | 1.32 fold enrichment (6-mer frequency, TF over GST control) | 1.44 fold enrichment (6-mer frequency, TF over GST control) | 1.29 fold enrichment (6-mer frequency, TF over GST control) | 1.38 fold enrichment (6-mer frequency, TF over GST control) | 1.35 fold enrichment (6-mer frequency, TF over GST control) | 1.34 fold enrichment (6-mer frequency, TF over GST control) | 1.24 fold enrichment (6-mer frequency, TF over GST control) | 1.35 fold enrichment (6-mer frequency, TF over GST control) | 1.41 fold enrichment (6-mer frequency, TF over GST control)
5 | CTGAAA | 1.16 fold enrichment (6-mer frequency, TF over GST control) | 1.14 fold enrichment (6-mer frequency, TF over GST control) | 1.1 fold enrichment (6-mer frequency, TF over GST control) | 1.04 fold enrichment (6-mer frequency, TF over GST control) | 1.19 fold enrichment (6-mer frequency, TF over GST control) | 1.09 fold enrichment (6-mer frequency, TF over GST control) | 1.19 fold enrichment (6-mer frequency, TF over GST control) | 1.24 fold enrichment (6-mer frequency, TF over GST control) | 1.03 fold enrichment (6-mer frequency, TF over GST control)
6 | AAATAA | 1.27 fold enrichment (6-mer frequency, TF over GST control) | 1.32 fold enrichment (6-mer frequency, TF over GST control) | 1.33 fold enrichment (6-mer frequency, TF over GST control) | 1.37 fold enrichment (6-mer frequency, TF over GST control) | 1.33 fold enrichment (6-mer frequency, TF over GST control) | 1.29 fold enrichment (6-mer frequency, TF over GST control) | 1.32 fold enrichment (6-mer frequency, TF over GST control) | 1.39 fold enrichment (6-mer frequency, TF over GST control) | 1.33 fold enrichment (6-mer frequency, TF over GST control)
7 | CTCATG | 1.29 fold enrichment (6-mer frequency, TF over GST control) | 1.29 fold enrichment (6-mer frequency, TF over GST control) | 1.26 fold enrichment (6-mer frequency, TF over GST control) | 1.21 fold enrichment (6-mer frequency, TF over GST control) | 1.32 fold enrichment (6-mer frequency, TF over GST control) | 1.23 fold enrichment (6-mer frequency, TF over GST control) | 1.27 fold enrichment (6-mer frequency, TF over GST control) | 1.11 fold enrichment (6-mer frequency, TF over GST control) | 1.26 fold enrichment (6-mer frequency, TF over GST control)
8 | CATCTC | 1.42 fold enrichment (6-mer frequency, TF over GST control) | 1.3 fold enrichment (6-mer frequency, TF over GST control) | 1.34 fold enrichment (6-mer frequency, TF over GST control) | 1.24 fold enrichment (6-mer frequency, TF over GST control) | 1.37 fold enrichment (6-mer frequency, TF over GST control) | 1.31 fold enrichment (6-mer frequency, TF over GST control) | 1.36 fold enrichment (6-mer frequency, TF over GST control) | 1.26 fold enrichment (6-mer frequency, TF over GST control) | 1.22 fold enrichment (6-mer frequency, TF over GST control)
